In the supplement of paper PMC10849652:
Of roughly 8,800 targets only a part is listed; those with a hit were picked by preference. About 0.5% of all pairs of compound and target were hits. Unmarked numbers belong to inactive results.

What was measured:
Assay in all cases: log2 fold change, soluble protein after heating vs DMSO (PISA); higher = thermal stabilisation; K562 lysate, 10 uM; active = over 0.2 and 3.5 SD of the protein, either way, in both replicates (recomputed)
lapatinib = compound: CS(=O)(=O)CCNCc1ccc(-c2ccc3ncnc(Nc4ccc(OCc5cccc(F)c5)c(Cl)c4)c3c2)o1 [lapatinib]
In short: (§1)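 Log-two fold change in thermal stability relative to solvent controls is reported from duplicates. For each sample, crude K562 extract from dounce-homogenised pellets in PBS pH 7.4 with 1 mM MgCl2, at 1 mg/mL protein, was treated with 10 μM compound for 30 min. Aliquots heated for 3 min across 48°C-58°C were pooled, brought to 0.5% NP-40 at 4°C and cleared at 21,000xg for 90 min. The supernatant was quantified by TMTpro 16plex LC-MS/MS with channel sums equalised.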

crizotinib = compound: C[C@@H](Oc1cc(-c2cnn(C3CCNCC3)c2)cnc1N)c1c(Cl)ccc(F)c1Cl [crizotinib]
In short: as §1

[1] = compound: C[C@H](C1=CC=C(C=C1)C(=O)NC2=C3C=CNC3=NC=C2)N
In short: as §1

duvelisib = compound: C[C@H](Nc1ncnc2nc[nH]c12)c1cc2cccc(Cl)c2c(=O)n1-c1ccccc1 [duvelisib]
In short: as §1

gandotinib = compound: Cc1cc(Nc2cc(CN3CCOCC3)c3nc(C)c(Cc4ccc(Cl)cc4F)n3n2)n[nH]1 [gandotinib]
In short: as §1

tozasertib = compound: Cc1cc(Nc2cc(N3CCN(C)CC3)nc(Sc3ccc(NC(=O)C4CC4)cc3)n2)n[nH]1 [tozasertib]
In short: as §1

doramapimod = compound: Cc1ccc(-n2nc(C(C)(C)C)cc2NC(=O)Nc2ccc(OCCN3CCOCC3)c3ccccc23)cc1 [doramapimod]
In short: as §1

[2] = compound: Cc1cccc(CC(=O)N2CCc3c2ccc(-c2cn(C)c4ncnc(N)c24)c3F)n1
In short: as §1

nilotinib = compound: Cc1cn(-c2cc(NC(=O)c3ccc(C)c(Nc4nccc(-c5cccnc5)n4)c3)cc(C(F)(F)F)c2)cn1 [nilotinib]
In short: as §1

[3] = compound: Cc1nc(Nc2n[nH]c3c2CN(C(=O)N[C@H](CN(C)C)c2ccccc2)C3(C)C)c2sccc2n1
In short: as §1

dasatinib = compound: Cc1nc(Nc2ncc(C(=O)Nc3c(C)cccc3Cl)s2)cc(N2CCN(CCO)CC2)n1 [dasatinib]
In short: as §1

[4] = compound: Cc1ncc(-c2ccnc(Nc3ccc(S(C)(=O)=O)cc3)n2)n1C(C)C
In short: as §1

[5] = compound: Cn1cc(-c2ccc3c(c2)CCN3C(=O)Cc2cccc(C(F)(F)F)c2)c2c(N)ncnc21
In short: as §1

quisinostat = compound: Cn1cc(CNCC2CCN(c3ncc(C(=O)NO)cn3)CC2)c2ccccc21 [quisinostat]
In short: as §1

tipifarnib = compound: Cn1cncc1[C@@](N)(c1ccc(Cl)cc1)c1ccc2c(c1)c(-c1cccc(Cl)c1)cc(=O)n2C [tipifarnib]
In short: as §1

[6] = compound: NC(=O)Nc1cc(-c2cccc(F)c2)sc1C(=O)N[C@H]1CCCNC1
In short: as §1

[7] = compound: NC(=O)c1cnc(N[C@@H]2CCCC[C@@H]2N)nc1Nc1cccc(-n2nccn2)c1
In short: as §1

pictilisib = compound: CS(=O)(=O)N1CCN(Cc2cc3nc(-c4cccc5[nH]ncc45)nc(N4CCOCC4)c3s2)CC1 [pictilisib]
In short: as §1

bafetinib = compound: Cc1ccc(NC(=O)c2ccc(CN3CC[C@H](N(C)C)C3)c(C(F)(F)F)c2)cc1Nc1nccc(-c2cncnc2)n1 [bafetinib]
In short: as §1

[8] = compound: NC1(c2ccc(-c3nc4ccn5c(=O)[nH]nc5c4cc3-c3ccccc3)cc2)CCC1
In short: as §1

Sequence of UniProt Q9UPT9 (Q9UPT9 whole entry, looked up): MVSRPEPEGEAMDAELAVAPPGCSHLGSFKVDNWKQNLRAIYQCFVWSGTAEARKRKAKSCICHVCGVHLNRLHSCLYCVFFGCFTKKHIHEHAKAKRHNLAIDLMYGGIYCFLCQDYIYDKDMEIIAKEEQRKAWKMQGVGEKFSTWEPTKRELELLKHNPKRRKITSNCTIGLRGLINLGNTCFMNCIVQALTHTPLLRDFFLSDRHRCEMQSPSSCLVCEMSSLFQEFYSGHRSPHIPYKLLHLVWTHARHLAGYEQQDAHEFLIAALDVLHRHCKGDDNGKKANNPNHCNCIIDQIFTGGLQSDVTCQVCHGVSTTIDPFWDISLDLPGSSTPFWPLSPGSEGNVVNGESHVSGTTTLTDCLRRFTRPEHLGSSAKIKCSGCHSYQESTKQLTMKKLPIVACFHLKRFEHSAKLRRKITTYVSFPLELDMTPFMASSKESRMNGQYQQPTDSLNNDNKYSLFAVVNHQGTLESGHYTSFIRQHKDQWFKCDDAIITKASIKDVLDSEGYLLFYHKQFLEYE
Sequence of UniProt O00488 (O00488 whole entry, looked up): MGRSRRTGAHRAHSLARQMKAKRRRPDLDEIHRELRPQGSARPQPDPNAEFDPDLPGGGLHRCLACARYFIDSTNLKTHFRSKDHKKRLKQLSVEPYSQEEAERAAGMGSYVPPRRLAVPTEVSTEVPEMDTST
Sequence of UniProt Q15072 (Q15072 whole entry, looked up): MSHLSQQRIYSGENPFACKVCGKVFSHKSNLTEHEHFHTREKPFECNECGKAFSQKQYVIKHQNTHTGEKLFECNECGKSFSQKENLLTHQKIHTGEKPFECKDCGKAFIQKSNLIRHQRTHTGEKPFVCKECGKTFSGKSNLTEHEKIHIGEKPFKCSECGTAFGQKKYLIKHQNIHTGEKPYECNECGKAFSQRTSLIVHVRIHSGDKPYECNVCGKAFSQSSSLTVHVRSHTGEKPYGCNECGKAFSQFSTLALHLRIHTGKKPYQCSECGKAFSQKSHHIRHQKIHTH
Sequence of UniProt P30291 (P30291 whole entry, looked up): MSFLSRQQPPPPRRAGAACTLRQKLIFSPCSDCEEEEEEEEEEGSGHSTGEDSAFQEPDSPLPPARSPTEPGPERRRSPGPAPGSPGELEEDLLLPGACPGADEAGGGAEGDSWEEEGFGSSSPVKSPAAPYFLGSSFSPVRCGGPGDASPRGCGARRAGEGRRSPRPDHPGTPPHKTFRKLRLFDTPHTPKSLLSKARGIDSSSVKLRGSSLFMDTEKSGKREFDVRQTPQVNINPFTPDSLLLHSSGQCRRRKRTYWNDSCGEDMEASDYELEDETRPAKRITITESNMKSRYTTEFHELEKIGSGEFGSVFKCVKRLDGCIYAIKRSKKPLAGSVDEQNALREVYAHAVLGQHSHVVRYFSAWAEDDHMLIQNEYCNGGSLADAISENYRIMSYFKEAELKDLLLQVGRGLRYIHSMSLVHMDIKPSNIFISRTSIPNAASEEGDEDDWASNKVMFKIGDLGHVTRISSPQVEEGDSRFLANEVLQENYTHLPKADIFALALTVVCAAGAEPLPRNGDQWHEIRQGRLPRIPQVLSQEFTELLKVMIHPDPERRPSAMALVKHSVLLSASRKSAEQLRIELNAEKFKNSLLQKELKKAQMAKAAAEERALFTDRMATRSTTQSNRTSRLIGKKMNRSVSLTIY
Sequence of UniProt Q6WRX3 (Q6WRX3 whole entry, looked up): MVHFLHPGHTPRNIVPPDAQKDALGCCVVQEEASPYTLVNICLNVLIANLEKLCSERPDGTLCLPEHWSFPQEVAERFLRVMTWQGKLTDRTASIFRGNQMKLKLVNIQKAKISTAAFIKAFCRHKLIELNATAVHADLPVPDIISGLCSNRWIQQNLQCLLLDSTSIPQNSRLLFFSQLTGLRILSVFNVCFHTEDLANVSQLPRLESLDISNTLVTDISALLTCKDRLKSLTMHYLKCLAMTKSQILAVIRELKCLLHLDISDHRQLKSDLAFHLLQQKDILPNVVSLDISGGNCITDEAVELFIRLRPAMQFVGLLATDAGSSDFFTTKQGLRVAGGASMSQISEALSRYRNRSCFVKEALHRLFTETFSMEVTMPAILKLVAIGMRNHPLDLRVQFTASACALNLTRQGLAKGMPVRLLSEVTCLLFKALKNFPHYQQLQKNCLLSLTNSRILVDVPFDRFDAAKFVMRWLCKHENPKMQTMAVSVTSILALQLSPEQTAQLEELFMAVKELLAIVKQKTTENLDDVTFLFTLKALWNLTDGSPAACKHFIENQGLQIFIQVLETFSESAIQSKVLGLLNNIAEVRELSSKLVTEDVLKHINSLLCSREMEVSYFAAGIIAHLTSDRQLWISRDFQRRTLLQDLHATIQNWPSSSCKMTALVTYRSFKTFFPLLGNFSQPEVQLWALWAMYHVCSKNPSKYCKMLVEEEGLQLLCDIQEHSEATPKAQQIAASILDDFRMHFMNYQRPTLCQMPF
Sequence of UniProt Q8TCY9 (Q8TCY9 whole entry, looked up): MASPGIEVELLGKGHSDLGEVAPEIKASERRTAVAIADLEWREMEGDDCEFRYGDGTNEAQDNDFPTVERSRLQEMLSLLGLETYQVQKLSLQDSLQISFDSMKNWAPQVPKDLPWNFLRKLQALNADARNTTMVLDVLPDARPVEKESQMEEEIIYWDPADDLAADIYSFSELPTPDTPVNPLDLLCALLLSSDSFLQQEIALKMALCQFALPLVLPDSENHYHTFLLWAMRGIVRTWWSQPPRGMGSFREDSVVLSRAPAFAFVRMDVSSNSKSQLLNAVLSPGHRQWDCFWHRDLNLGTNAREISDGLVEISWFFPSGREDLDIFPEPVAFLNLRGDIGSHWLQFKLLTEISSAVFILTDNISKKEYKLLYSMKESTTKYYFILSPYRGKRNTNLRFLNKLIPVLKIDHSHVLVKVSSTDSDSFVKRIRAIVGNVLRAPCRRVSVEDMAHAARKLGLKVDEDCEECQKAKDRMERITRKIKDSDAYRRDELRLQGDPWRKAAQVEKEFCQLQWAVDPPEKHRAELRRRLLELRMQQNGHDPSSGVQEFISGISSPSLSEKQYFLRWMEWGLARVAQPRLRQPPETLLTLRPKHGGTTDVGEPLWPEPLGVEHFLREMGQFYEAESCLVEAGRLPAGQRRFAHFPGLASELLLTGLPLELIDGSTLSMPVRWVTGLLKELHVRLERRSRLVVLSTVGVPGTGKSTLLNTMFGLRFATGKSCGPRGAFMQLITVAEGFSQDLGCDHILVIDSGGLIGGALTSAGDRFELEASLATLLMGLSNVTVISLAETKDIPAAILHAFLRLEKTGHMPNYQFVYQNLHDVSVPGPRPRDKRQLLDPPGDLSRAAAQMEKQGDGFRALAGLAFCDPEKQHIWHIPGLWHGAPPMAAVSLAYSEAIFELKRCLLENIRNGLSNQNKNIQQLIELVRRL
Sequence of UniProt Q15906 (Q15906 whole entry, looked up): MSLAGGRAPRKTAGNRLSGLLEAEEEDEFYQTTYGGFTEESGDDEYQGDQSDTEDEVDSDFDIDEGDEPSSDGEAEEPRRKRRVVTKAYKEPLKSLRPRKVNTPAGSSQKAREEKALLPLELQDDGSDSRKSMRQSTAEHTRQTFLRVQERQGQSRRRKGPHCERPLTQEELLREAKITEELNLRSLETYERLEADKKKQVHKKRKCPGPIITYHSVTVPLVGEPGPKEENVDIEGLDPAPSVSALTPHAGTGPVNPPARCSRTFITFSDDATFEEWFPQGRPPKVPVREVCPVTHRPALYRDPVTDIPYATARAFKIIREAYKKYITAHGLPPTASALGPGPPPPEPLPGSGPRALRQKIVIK
Sequence of UniProt Q9Y5A6 (Q9Y5A6 whole entry, looked up): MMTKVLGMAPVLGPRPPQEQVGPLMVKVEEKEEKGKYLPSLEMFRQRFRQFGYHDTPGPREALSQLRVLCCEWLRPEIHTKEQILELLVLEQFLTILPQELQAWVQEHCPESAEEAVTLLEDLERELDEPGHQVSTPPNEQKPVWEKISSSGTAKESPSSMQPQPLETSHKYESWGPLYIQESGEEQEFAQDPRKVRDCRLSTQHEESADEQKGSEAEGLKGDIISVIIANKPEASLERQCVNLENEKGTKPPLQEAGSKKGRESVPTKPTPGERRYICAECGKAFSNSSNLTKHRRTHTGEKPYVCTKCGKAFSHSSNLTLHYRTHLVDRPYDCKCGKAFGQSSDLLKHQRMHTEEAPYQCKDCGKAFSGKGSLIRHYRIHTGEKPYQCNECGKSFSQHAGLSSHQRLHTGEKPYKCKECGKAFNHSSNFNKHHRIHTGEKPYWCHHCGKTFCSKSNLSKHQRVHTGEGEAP
Sequence of UniProt Q8IUH5 (Q8IUH5 whole entry, looked up): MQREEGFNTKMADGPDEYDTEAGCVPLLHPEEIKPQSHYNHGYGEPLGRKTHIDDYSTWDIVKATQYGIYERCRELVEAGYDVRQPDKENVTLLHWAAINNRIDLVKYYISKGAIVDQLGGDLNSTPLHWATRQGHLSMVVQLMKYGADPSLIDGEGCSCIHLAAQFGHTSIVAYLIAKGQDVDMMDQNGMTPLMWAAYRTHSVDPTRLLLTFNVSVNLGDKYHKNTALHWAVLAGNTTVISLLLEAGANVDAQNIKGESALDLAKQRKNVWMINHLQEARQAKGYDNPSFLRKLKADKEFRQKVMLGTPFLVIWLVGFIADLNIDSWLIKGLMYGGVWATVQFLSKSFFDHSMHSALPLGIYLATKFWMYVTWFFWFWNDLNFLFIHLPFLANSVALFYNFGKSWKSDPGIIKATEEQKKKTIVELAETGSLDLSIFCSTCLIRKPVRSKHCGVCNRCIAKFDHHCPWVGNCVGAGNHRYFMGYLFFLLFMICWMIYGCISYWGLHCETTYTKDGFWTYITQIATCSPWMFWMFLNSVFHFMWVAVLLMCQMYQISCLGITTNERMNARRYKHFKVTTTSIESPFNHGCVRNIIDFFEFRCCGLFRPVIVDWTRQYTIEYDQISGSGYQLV
Sequence of UniProt P58557 (P58557 whole entry, looked up): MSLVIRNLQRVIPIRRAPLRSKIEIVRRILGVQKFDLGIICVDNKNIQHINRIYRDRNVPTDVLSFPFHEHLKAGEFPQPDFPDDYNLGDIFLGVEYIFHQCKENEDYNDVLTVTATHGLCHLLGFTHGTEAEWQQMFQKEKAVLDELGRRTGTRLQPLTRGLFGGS

Target	log2 fold change (lapatinib)	log2 fold change (crizotinib)	log2 fold change [1]	log2 fold change (duvelisib)	log2 fold change (gandotinib)	log2 fold change (tozasertib)	log2 fold change (doramapimod)	log2 fold change [2]	log2 fold change (nilotinib)	log2 fold change [3]	log2 fold change (dasatinib)	log2 fold change [4]	log2 fold change [5]	log2 fold change (quisinostat)	log2 fold change (tipifarnib)	log2 fold change [6]	log2 fold change [7]	log2 fold change (pictilisib)	log2 fold change (bafetinib)	log2 fold change [8]
ZDHHC17 (UniProt Q8IUH5)	0.042	0.098	-0.778 (active)	-0.301	0.037	-0.025	0.11	0.17	-0.164	0.039	-0.096	-0.115	-0.028	0.045	0.118	-0.118	-0.047			
XPOT (UniProt F5GYW6)	-0.115																-0.192			
WAS (UniProt P42768)			-0.16	-0.194	-0.057	-0.127		0.103	0.636 (active)	-0.102	0.095	0.318	0.129		-0.064			-0.027	-0.065	0.025
WEE1 (UniProt P30291)	-0.034	-0.141		0.033		0.011	0.183		-0.002	0.001	0.397 (active)	-0.033	-0.002	-0.069	-0.007	0.223	-0.106	-0.047	0.068	-0.044
ZKSCAN8 (UniProt Q15776)	0.08	-0.151		0.068		-0.014	0.082		0.05	0.015	-0.096	-0.03	0.026	-0.134	0.101	0.005	-0.029			-0.064
WAC isoform 5 (UniProt Q9BTA9)				0.226							-0.336		0.254							-0.129
ZSWIM8 isoform 4 (UniProt A7E2V4)		0.027	-0.027	-0.145	-0.153	0.169	-0.084	0.205	-0.009	0.129	0.085	0.07	0.042	-0.051	-0.065	0.067		-0.253	-0.257	-0.112
ZSCAN21 (UniProt Q9Y5A6)			-0.131		-0.108	-0.001		0.068												
URGCP (UniProt Q8TCY9)				0.158					0.028	0.079	-0.204	-0.04	-0.145		-0.008			-0.025	-0.137	
ZNF845 (UniProt Q96IR2)	0.012	0.018	-0.069	-0.023	0.015		0.16	0.017	0	0.087	-0.038	-0.053	0.021	-0.033	-0.006	0.122	0.016	-0.013	-0.031	0.163
UNC13A (UniProt Q9UPW8)			-1.52		0.331			0.481	0.114	0.046		0.165			0.064					-0.048
UNKL (UniProt E9PDK2)		-0.078		0.184		-0.039	0.07				-0.216		0.006	0.015		0.045		-0.113	-0.041	
ZNF146 (UniProt Q15072)				-0.018							-0.028		0.188							
YBEY (UniProt P58557)				0.049		0.035					0.067		-0.083							0.044
ZNF593 (UniProt O00488)	-0.114	0.113	-0.087	0.089	0.016	0.047	0.033	0.045			0.125		-0.042	0.02		0.063	0.295	0.078	0.059	0.03
ULK3 isoform 4 (UniProt Q6PHR2)	0.059	-0.088	0.113	0.065	-0.08	0.059	-0.15	0.354			0.035		-0.181	-0.11		0.296	0.133	-0.008	0.041	-0.157
VPS72 (UniProt Q15906)	0.025	0.005	-0.099	0.001	0.031	0.059	-0.023	0.136	0.029	0.032	-0.054	0.05	0.073	0.005	0.088	0.05	-0.03			-0.036
ZFYVE19 isoform 3 (UniProt Q96K21)	0.114																-0.002	-0.02	-0.013	
ZYG11A (UniProt Q6WRX3)	-0.301		-0.306		0.192			0.323	0.151	-0.077		-0.227			-0.124		0.085	0.031	-0.378	-0.068
UTRN isoform 2 (UniProt P46939)			-0.009		0.04	-0.077		-0.018										0.01	-0.175	0.21
WIPI2 isoform 6 (UniProt Q9Y4P8)			0.025		0.181			-0.089										-0.102	-0.013	
VASN (UniProt Q6EMK4)				-0.119		0.08					0.081		0.027							-0.059
USP22 (UniProt Q9UPT9)		-0.072	0.004	-0.006	-0.148	0.036	-0.029	0.019	-0.032	0.002	0.022	0.037	0.028	-0.065	-0.028	0.004		0.001	-0.032	-0.012
ZBTB40 (UniProt Q9NUA8)	0.022	0.036	-0.249	0.018	0.219		-0.02	0.004	-0.076	0.29	-0.024	0.086	-0.051	-0.01	0.078	-0.018	0.004			0.058
ZNF598 isoform 3 (UniProt Q86UK7)	0.027	0.006	-0.01	-0.01	0.023	0.048	0.024	0.015	-0.004	-0.022	-0.063	0.031	0.032	-0.023	-0.019	0.01	0.011	0.005	-0.012	0.029
ZNF652 (UniProt Q9Y2D9)		-0.007					0							0		-0.036				
